# In PubChem BioAssay:
# Values without a mark were called inactive. For part of these data: Measured potencies and affinities stand elsewhere. The source made the active and inactive calls.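 Rule for the calls, unless noted: active = compound raising the membrane signal above positive-control mean plus 3 SD in both repeats, and a primary screen hit; inactive = the rest.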
# What was measured:
# [1] = test system: TRPC4 beta (transient receptor potential cation channel C4), mouse; assay: TRPC4 cation channel opening, retest – cell-based, Fluo4 calcium, HEK293 TRPC4beta/mu-opioid, duplicates, 10 µM, confirmation (AID 2426;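 active = fluorescence ratio normalized to control raised more than 50% in primary screen plus both repeat runs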); conditions: Fluo4 calcium fluorescence, at 10 µM; active compounds read high
# [2] = test system: transient receptor potential cation channel C4 beta (TRPC4), mouse; assay: TRPC4 cation channel opening, second retest – cell-based, second round, Fluo4, HEK293 TRPC4beta/mu-opioid, 1 µM, confirmation (AID 2461;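 active = primary screen active and over 50% activation in each of two duplicate runs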); conditions: Fluo4 calcium fluorescence, at 1 µM; active compounds read high
# [3] = test system: TRPC4 (transient receptor potential cation channel C4 beta), mouse; assay: potentiation of DAMGO EC20 TRPC4 response – cell-based, second round, Fluo-4, HEK293 TRPC4beta/mu-opioid, 1 µM, confirmation (AID 2554;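 active = primary screen hit whose fluorescence ratio, in both repeats, exceeds the weak agonist control mean by 3 SD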); conditions: DAMGO EC20, Fluo-4 calcium flux, at 1 µM; active compounds read high
# [4] = test system: TRPC4 beta (transient receptor potential cation channel C4), mouse; assay: potentiation of DAMGO EC20 TRPC4 response – cell-based, Fluo-4, HEK293 TRPC4beta/mu-opioid, confirmation (AID 2555;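 active = primary screen hit whose calcium fluorescence ratio, in both repeats, exceeds the weak agonist control mean by 3 SD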); conditions: DAMGO EC20, Fluo-4 calcium flux, at 10 µM; active compounds read high
# [5] = biological target: Short transient receptor potential channel 4 (Mus musculus) (UniProt Q9QUQ5); assay: blockers of DAMGO-evoked TRPC4 calcium flux – cell-based, Fluo4, HEK293 TRPC4beta/mu-opioid, confirmation (AID 2636;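 active = calcium signal cut by more than 3 SD below the full-agonist control yet still positive, in both repeats and the earlier primary screen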); conditions: at 10 µM; active compounds read high
# [6] = biological target: Short transient receptor potential channel 4 (Mus musculus) (UniProt Q9QUQ5); assay: blockers of DAMGO-evoked TRPC4 calcium flux – cell-based, second round, Fluo4, HEK293 TRPC4beta/mu-opioid, 1 µM, confirmation (AID 2637;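 active = calcium signal ratio cut to more than 3 SD under the fully stimulated control mean yet still positive, in both repeats and the primary screen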); conditions: at 1 µM; active compounds read high
# [7] = biological target: Short transient receptor potential channel 4 (Mus musculus) (UniProt Q9QUQ5); assay: calcium entry via TRPC4 opening agents – cell-based, HEK293 TRPC4/mu-opioid, Fluo-4 calcium, dose response (AID 434937;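 active = primary screen activator hit with a dose response curve and TRPC4 channel activation at any tested dose; inactive = no activation, no dose response, or not a primary hit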)
# [8] = biological target: Short transient receptor potential channel 4 (Mus musculus) (UniProt Q9QUQ5); assay: potentiation of DAMGO-evoked TRPC4 calcium signal – cell-based, HEK293 TRPC4/mu-opioid, Fluo-4 calcium, EC20 DAMGO, dose response (AID 434941;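 active = earlier screen potentiator hit that boosts the TRPC4 ion channel at some dose, with a dose response; inactive = no potentiation, no dose response, or not a prior hit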;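 note: calcium entry triggered by an EC20 dose of DAMGO at the co-expressed mu-opioid receptor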)
# [9] = biological target: Short transient receptor potential channel 4 (Mus musculus) (UniProt Q9QUQ5); assay: block of DAMGO-driven TRPC4 calcium entry – cell-based, HEK293 TRPC4/mu-opioid, Fluo-4 calcium, dose response (AID 434942;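 active = primary screen inhibitor hit that blocks the TRPC4 channel at some tested dose, yielding a dose curve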)
# [10] = biological target: Short transient receptor potential channel 6 (Mus musculus) (UniProt Q61143); assay: TRPC6 blockade by TRPC4 inhibitor hits – cell-based, HEK293, membrane potential dye, duplicate, selectivity assay for TRPC4 inhibitor project, confirmation (AID 434948;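 active = active in primary screen and both duplicates, each dropping signal beyond three positive-control SD with fluorescence still positive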); conditions: HEK293 TRPC6, membrane potential dye fluorescence, at 10 µM, stimulated with maximal-effect acetylcholine; active compounds read high
# [11] = biological target: Short transient receptor potential channel 6 (Mus musculus) (UniProt Q61143); assay: TRPC6 opening by TRPC4 activator hits – cell-based, HEK293, membrane potential dye, duplicate, selectivity assay for TRPC4 activator project, confirmation (AID 434950;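 active = membrane potential signal rise above negative control mean plus 3 SD in both duplicates, also active in the earlier TRPC4 screen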;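 for activation: 0% = buffer only wells and 100% = acetylcholine maximal-effect wells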); conditions: HEK293 TRPC6, membrane potential fluorescence, at 10 µM; activation: active compounds read high; outcome: activation
# [12] = biological target: Short transient receptor potential channel 6 (Mus musculus) (UniProt Q61143); assay: positive modulators of mouse TRPC6 channel – HEK293 cells, membrane potential dye, duplicate, selectivity assay for TRPC4 potentiator project, confirmation (AID 434952); conditions: HEK293 TRPC6, membrane potential dye fluorescence, at 10 µM, maximal acetylcholine added after compound; active compounds read high
# [13] = biological target: Short transient receptor potential channel 4 (Mus musculus) (UniProt Q9QUQ5); assay: calcium flux activators in TRPC4/5HT1a cells, counter-screen for TRPC4 activator project, cell-based, second counter screen, HEK293 TRPC4/5HT1a, Fluo-4 (AID 434977;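 active = calcium signal rise above buffer-control mean plus 5 SD in both duplicates, and also a hit in the primary screen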); conditions: Fluo-4 calcium flux, at 10 µM; active compounds read high
# [14] = serotonin-gated TRPC4 signal block – cell-based, second counter screen, HEK293 TRPC4/5HT1a, Fluo-4, counter-screen for TRPC4 inhibitor project, confirmation (AID 434978;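 active = primary screen active whose calcium signal fell more than 3 SD beyond the full-serotonin control mean in both duplicate plates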;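 note: serotonin given first at submaximal then at maximal dose after compound preincubation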); conditions: Fluo-4 calcium flux, at 10 µM, serotonin added to trigger calcium flux; active compounds read high
# [15] = test system: TRPC4 (mouse), co-expressed with 5HT1a in HEK293; assay: enhancement of serotonin-evoked TRPC4 response – cell-based, second counter screen, HEK293 TRPC4/5HT1a, Fluo-4, counter-screen for TRPC4 potentiator project, confirmation (AID 434979;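 active = signal rise over 3 SD above mean of control wells given weak agonist, in both repeats and first screen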); conditions: Fluo-4 calcium flux, at 10 µM, serotonin added at its EC20 dose; active compounds read high
# [16] = nonspecific calcium rise without TRPC4 – cell-based, HEK293 mu-opioid receptor line, counter-screen for TRPC4 activator project, confirmation (AID 449723;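 active = hit in primary screen, with calcium signal over 5 SD above buffer well mean in both duplicates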;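 note: counter screen cells carry the mu-opioid receptor alone and lack TRPC4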); conditions: HEK293 mu-opioid cells, Fluo-4 calcium fluorescence, at 10 µM; active compounds read high
# [17] = nonspecific potentiation of DAMGO calcium response – cell-based, HEK293 mu-opioid receptor line, counter-screen for TRPC4 allosteric potentiator project, confirmation (AID 449724;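 active = calcium signal rise more than 3 SD above the low-dose agonist control mean, in both duplicate plates and the primary screen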); conditions: HEK293 mu-opioid receptor cells, Fluo-4 calcium flux, at 10 µM, compound added before EC20 DAMGO stimulus; active compounds read high
# Short transient receptor potential channel 6 (Mus musculus), sequence (Q61143 whole entry, looked up): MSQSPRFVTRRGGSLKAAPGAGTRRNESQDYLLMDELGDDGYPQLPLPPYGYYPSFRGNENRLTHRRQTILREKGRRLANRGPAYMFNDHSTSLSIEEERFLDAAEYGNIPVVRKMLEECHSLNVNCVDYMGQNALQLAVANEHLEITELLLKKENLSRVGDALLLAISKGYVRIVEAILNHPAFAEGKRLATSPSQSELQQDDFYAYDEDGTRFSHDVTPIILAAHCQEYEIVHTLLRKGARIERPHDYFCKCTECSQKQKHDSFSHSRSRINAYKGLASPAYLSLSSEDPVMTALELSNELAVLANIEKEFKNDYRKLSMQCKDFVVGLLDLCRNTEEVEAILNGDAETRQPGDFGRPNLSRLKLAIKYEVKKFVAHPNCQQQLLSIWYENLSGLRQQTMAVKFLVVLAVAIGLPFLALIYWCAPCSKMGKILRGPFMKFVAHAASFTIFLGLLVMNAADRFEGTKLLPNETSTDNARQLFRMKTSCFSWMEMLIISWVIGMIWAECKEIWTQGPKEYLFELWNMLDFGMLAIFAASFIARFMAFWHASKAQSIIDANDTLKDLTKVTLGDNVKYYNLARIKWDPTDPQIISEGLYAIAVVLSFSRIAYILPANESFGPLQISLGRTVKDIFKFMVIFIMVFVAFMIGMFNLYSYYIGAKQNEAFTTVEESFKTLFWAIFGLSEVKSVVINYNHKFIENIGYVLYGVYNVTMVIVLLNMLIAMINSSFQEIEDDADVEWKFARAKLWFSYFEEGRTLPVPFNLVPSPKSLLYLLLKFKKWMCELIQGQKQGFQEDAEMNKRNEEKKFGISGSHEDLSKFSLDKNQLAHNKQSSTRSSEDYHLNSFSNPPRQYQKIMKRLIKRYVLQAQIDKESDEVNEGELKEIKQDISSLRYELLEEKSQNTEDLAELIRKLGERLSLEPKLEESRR
# Short transient receptor potential channel 4 (Mus musculus), sequence (Q9QUQ5 whole entry, looked up): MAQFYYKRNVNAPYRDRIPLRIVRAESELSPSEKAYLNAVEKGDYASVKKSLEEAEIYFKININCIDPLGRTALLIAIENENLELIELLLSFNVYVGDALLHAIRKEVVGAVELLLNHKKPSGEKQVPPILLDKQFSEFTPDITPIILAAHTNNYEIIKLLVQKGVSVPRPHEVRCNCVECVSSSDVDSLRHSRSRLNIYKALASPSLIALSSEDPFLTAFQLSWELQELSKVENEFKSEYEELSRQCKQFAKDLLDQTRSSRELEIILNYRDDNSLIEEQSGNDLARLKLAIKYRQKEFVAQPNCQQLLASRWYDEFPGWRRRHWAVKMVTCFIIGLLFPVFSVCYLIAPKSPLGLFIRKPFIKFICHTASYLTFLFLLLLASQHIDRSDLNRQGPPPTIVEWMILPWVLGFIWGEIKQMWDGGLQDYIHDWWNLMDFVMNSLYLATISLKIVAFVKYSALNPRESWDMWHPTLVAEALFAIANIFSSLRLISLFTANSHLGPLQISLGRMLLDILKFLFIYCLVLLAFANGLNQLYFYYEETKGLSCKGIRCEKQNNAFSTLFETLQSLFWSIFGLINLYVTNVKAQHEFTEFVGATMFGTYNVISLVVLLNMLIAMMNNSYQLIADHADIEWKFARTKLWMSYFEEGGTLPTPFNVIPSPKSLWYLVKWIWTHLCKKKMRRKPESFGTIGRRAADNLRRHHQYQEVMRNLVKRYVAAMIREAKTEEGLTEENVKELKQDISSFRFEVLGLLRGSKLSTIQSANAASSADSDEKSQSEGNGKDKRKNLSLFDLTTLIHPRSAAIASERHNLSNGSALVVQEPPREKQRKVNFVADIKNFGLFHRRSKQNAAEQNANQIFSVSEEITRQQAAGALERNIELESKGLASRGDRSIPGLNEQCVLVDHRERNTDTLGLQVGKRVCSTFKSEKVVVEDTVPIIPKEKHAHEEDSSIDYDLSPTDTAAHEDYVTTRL
smiles,measurement,setting,value
COc1ccccc1N1CCN(Cc2cc(=O)c(OCC(=O)NC3CCCC3)co2)CC1,outcome,[1],inactive
same,outcome,[2],inactive
same,outcome,[3],inactive
same,outcome,[4],inactive
same,outcome,[5],inactive
same,outcome,[6],inactive
same,outcome,[7],inactive
same,outcome,[8],inactive
same,outcome,[9],inactive
same,outcome,[10],inactive
same,outcome,[11],inactive
same,outcome,[12],inactive
same,outcome,[13],inactive
same,outcome,[14],inactive
same,outcome,[15],inactive
same,outcome,[16],inactive
same,outcome,[17],inactive
COc1cccc(OCC(=O)NC2CCCCC2)c1,outcome,[1],inactive
same,outcome,[2],inactive
same,outcome,[3],inactive
same,potentiation,[4],41% (active)
same,outcome,[5],inactive
same,outcome,[6],inactive
same,outcome,[7],inactive
same,outcome,[8],inactive
same,outcome,[9],inactive
same,outcome,[10],inactive
same,outcome,[11],inactive
same,outcome,[12],inactive
same,outcome,[13],inactive
same,outcome,[14],inactive
same,potentiation,[15],26.3% (active)
same,outcome,[16],inactive
same,outcome,[17],inactive
COc1cc(=O)n2c(-c3ccccc3)csc2n1,outcome,[1],inactive
same,outcome,[2],inactive
same,outcome,[3],inactive
same,outcome,[4],inactive
same,inhibition,[5],39% (active)
same,outcome,[6],inactive
same,outcome,[7],inactive
same,outcome,[8],inactive
same,outcome,[9],inactive
same,outcome,[10],inactive
same,outcome,[11],inactive
same,outcome,[12],inactive
same,outcome,[13],inactive
same,outcome,[14],inactive
same,outcome,[15],inactive
same,outcome,[16],inactive
same,outcome,[17],inactive
CC(C)(C)n1nnnc1C(c1ccc(Cl)cc1)N(Cc1cccnc1)Cc1ccco1 (stereo not given),outcome,[1],inactive
same,outcome,[2],inactive
same,outcome,[3],inactive
same,outcome,[4],inactive
same,outcome,[5],inactive
same,outcome,[6],inactive
same,outcome,[7],inactive
same,outcome,[8],inactive
same,outcome,[9],inactive
same,outcome,[10],inactive
same,outcome,[11],inactive
same,outcome,[12],inactive
same,outcome,[13],inactive
same,outcome,[14],inactive
same,outcome,[15],inactive
same,outcome,[16],inactive
same,outcome,[17],inactive
O=[N+]([O-])c1ccc(S(=O)(=O)NCCCc2ccccc2)cc1,outcome,[1],inactive
same,outcome,[2],inactive
same,outcome,[3],inactive
same,outcome,[4],inactive
same,outcome,[5],inactive
same,outcome,[6],inactive
same,outcome,[7],inactive
same,outcome,[8],inactive
same,outcome,[9],inactive
same,outcome,[10],inactive
same,outcome,[11],inactive
same,outcome,[12],inactive
same,outcome,[13],inactive
same,outcome,[14],inactive
same,outcome,[15],inactive
same,outcome,[16],inactive
same,outcome,[17],inactive
Cc1[nH]nc(-c2ccc(O)cc2O)c1-c1nc2ccccc2s1,outcome,[1],inactive
same,outcome,[2],inactive
same,outcome,[3],inactive
same,outcome,[4],inactive
same,outcome,[5],inactive
same,outcome,[6],inactive
same,outcome,[7],inactive
same,outcome,[8],inactive
same,outcome,[9],inactive
same,outcome,[10],inactive
same,outcome,[11],inactive
same,outcome,[12],inactive
same,outcome,[13],inactive
same,outcome,[14],inactive
same,outcome,[15],inactive
same,outcome,[16],inactive
same,outcome,[17],inactive
Clc1ccc(OCCn2ccnc2)c(Br)c1,outcome,[1],inactive
same,outcome,[2],inactive
same,outcome,[3],inactive
same,potentiation,[4],13% (active)
same,outcome,[5],inactive
same,outcome,[6],inactive
same,outcome,[7],inactive
same,outcome,[8],inactive
same,outcome,[9],inactive
same,outcome,[10],inactive
same,outcome,[11],inactive
same,outcome,[12],inactive
same,outcome,[13],inactive
same,outcome,[14],inactive
same,potentiation,[15],12.6% (active)
same,outcome,[16],inactive
same,outcome,[17],inactive
CC(C)C(=O)N1CCN(c2ccccc2NC(=O)c2ccco2)CC1,outcome,[1],inactive
same,outcome,[2],inactive
same,outcome,[3],inactive
same,outcome,[4],inactive
same,inhibition,[5],84% (active)
same,outcome,[6],inactive
same,outcome,[7],inactive
same,outcome,[8],inactive
same,outcome,[9],inactive
same,outcome,[10],inactive
same,outcome,[11],inactive
same,outcome,[12],inactive
same,outcome,[13],inactive
same,outcome,[14],inactive
same,outcome,[15],inactive
same,outcome,[16],inactive
same,outcome,[17],inactive
CC(=NCCN1CCN(C(C)=C2C(=O)c3ccccc3C2=O)CC1)C1=C(O)CC(C)(C)CC1=O,outcome,[1],inactive
same,outcome,[2],inactive
same,outcome,[3],inactive
same,outcome,[4],inactive
same,outcome,[5],inactive
same,outcome,[6],inactive
same,outcome,[7],inactive
same,outcome,[8],inactive
same,outcome,[9],inactive
same,outcome,[10],inactive
same,outcome,[11],inactive
same,outcome,[12],inactive
same,outcome,[13],inactive
same,outcome,[14],inactive
same,outcome,[15],inactive
same,outcome,[16],inactive
same,outcome,[17],inactive
Cc1ccnc(NC(=O)COC(=O)C23CC4CC(CC(C4)C2)C3)n1,outcome,[1],inactive
same,outcome,[2],inactive
same,outcome,[3],inactive
same,potentiation,[4],128% (active)
same,outcome,[5],inactive
same,outcome,[6],inactive
same,outcome,[7],inactive
same,outcome,[8],inactive
same,outcome,[9],inactive
same,outcome,[10],inactive
same,outcome,[11],inactive
same,outcome,[12],inactive
same,outcome,[13],inactive
same,outcome,[14],inactive
same,potentiation,[15],104% (active)
same,outcome,[16],inactive
same,outcome,[17],inactive
Cc1cccc(OCCn2c(=O)sc3ccccc32)c1,outcome,[1],inactive
same,outcome,[2],inactive
same,outcome,[3],inactive
same,outcome,[4],inactive
same,outcome,[5],inactive
same,outcome,[6],inactive
same,outcome,[7],inactive
same,outcome,[8],inactive
same,outcome,[9],inactive
same,outcome,[10],inactive
same,outcome,[11],inactive
same,outcome,[12],inactive
same,outcome,[13],inactive
same,outcome,[14],inactive
same,outcome,[15],inactive
same,outcome,[16],inactive
same,outcome,[17],inactive
COC(=O)C1=C(CCc2ccccc2)NC(=O)NC1c1ccc(Cl)cc1 (stereo not given),outcome,[1],inactive
same,outcome,[2],inactive
same,outcome,[3],inactive
same,potentiation,[4],35% (active)
same,outcome,[5],inactive
same,outcome,[6],inactive
same,outcome,[7],inactive
same,outcome,[8],inactive
same,outcome,[9],inactive
same,outcome,[10],inactive
same,outcome,[11],inactive
same,outcome,[12],inactive
same,outcome,[13],inactive
same,outcome,[14],inactive
same,potentiation,[15],39.7% (active)
same,outcome,[16],inactive
same,outcome,[17],inactive
COc1cccc(OCCOCCNCCO)c1,outcome,[1],inactive
same,outcome,[2],inactive
same,outcome,[3],inactive
same,outcome,[4],inactive
same,outcome,[5],inactive
same,outcome,[6],inactive
same,outcome,[7],inactive
same,outcome,[8],inactive
same,outcome,[9],inactive
same,outcome,[10],inactive
same,activation,[11],33.5% (active)
same,outcome,[12],inactive
same,outcome,[13],inactive
same,outcome,[14],inactive
same,outcome,[15],inactive
same,outcome,[16],inactive
same,outcome,[17],inactive
CCCn1c(=O)c(C(=O)NCC2CCCO2)c(O)c2ccccc21 (stereo not given),outcome,[1],inactive
same,outcome,[2],inactive
same,potentiation,[3],16% (active)
same,potentiation,[4],11% (active)
same,outcome,[5],inactive
same,outcome,[6],inactive
same,outcome,[7],inactive
same,outcome,[8],inactive
same,outcome,[9],inactive
same,outcome,[10],inactive
same,outcome,[11],inactive
same,outcome,[12],inactive
same,outcome,[13],inactive
same,outcome,[14],inactive
same,potentiation,[15],7.45% (active)
same,outcome,[16],inactive
same,outcome,[17],inactive
CN(Cc1ccco1)C(=O)Cn1ncc2c([nH]c3ccccc32)c1=O,outcome,[1],inactive
same,outcome,[2],inactive
same,outcome,[3],inactive
same,potentiation,[4],10% (active)
same,outcome,[5],inactive
same,outcome,[6],inactive
same,outcome,[7],inactive
same,outcome,[8],inactive
same,outcome,[9],inactive
same,outcome,[10],inactive
same,outcome,[11],inactive
same,outcome,[12],inactive
same,outcome,[13],inactive
same,outcome,[14],inactive
same,potentiation,[15],61.1% (active)
same,outcome,[16],inactive
same,outcome,[17],inactive
